# Results published in PubChem BioAssay AID504757 (Sanford-Burnham Center for Chemical Genomics, 2011).
# The other results are listed elsewhere or left out. The source made the active and inactive calls. No stated cut-off is given here; in the data, active means inhibition above about 39%; inactive means the rest.
# Biological target: Cysteine protease ATG4B (Homo sapiens) (UniProt Q9Y4P1)
# Experiment: re-tested blockers of ATG4B cleavage activity – biochemical, fluorescence, single concentration, confirmation (AID 504757)
# Settings: ATG4B protease fluorescent substrate cleavage assay; at 8.33 µM; active compounds read high
# Chain of Cysteine protease ATG4B (Homo sapiens) (Q9Y4P1 whole entry, looked up): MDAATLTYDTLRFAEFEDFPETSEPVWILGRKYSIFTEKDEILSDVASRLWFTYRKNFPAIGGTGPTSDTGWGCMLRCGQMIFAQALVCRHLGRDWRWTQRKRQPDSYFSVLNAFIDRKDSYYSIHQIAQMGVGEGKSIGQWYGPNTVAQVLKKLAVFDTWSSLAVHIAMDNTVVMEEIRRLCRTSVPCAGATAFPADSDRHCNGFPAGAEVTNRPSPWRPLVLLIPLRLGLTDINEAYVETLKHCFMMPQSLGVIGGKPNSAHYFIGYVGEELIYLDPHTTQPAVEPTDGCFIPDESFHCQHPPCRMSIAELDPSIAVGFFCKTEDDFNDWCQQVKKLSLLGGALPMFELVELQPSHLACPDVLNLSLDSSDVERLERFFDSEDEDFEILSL
smiles,measurement,value
Cc1cc(OCc2cc(C(=O)O)oc2C)c2c3c(c(=O)oc2c1)CCCC3,inhibition,66.3% (active)
